PubChem BioAssay AID488815 (Broad Institute, 2010)
Entries with a potency or affinity are not part of this list. Results filed as inconclusive are left out. The source made the active and inactive calls. How the calls were made is not given here.

Target: CAAX prenyl protease 1 (Saccharomyces cerevisiae (strain ATCC 204508 / S288c)) (UniProt P47154)
Assay: Ste24 protease inhibitors, dose response, biochemical, S. cerevisiae, plate reader, cherry-pick (AID 488815)

Chain of CAAX prenyl protease 1 (Saccharomyces cerevisiae (strain ATCC 204508 / S288c)) (P47154 whole entry, looked up): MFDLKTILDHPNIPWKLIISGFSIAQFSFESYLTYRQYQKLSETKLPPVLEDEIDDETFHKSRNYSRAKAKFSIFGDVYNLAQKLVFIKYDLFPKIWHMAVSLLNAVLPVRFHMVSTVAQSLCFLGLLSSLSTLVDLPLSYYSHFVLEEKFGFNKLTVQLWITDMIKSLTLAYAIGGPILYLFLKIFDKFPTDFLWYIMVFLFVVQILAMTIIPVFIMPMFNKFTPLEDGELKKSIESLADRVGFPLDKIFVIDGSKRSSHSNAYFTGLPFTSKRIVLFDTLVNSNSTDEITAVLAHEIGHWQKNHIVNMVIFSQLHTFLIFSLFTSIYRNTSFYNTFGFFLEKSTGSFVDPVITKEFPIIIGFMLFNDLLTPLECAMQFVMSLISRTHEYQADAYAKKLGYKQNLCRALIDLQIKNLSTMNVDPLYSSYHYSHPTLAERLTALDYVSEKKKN

Row | Structure (SMILES) | outcome
1 | CC(C)OCCCNC(=O)c1c(N)n(CC2CCCO2)c2nc3ccccc3nc12 (configuration not stated) | inactive
2 | Cc1ccnc(-n2c(-c3ccco3)nc3ccccc3c2=O)c1 | inactive
3 | C=CCn1c(O)c(C(CC)=Nc2ccc(N(CC)CC)cc2)c(=O)[nH]c1=O | inactive
4 | O=[N+]([O-])c1ccc(C[n+]2c(-c3ccccc3)cc(-c3ccccc3)cc2-c2ccccc2)cc1 | inactive
5 | CN1CCN(c2ccc([N+](=O)[O-])c(Sc3nncn3C)c2)CC1 | inactive
6 | c1ccc(CCCN2CCN(CCOC(c3ccccc3)c3ccccc3)CC2)cc1 | inactive
7 | CCOC(=O)[C@@H]1[C@H]2COc3ccc(Br)cc3[C@@H]2N2C(=O)N(c3cccc(C)c3)C(=O)[C@]12C | inactive
